For orientation: inhibition means the drop in the measured response relative to a control, in per cent.

The structures appear in SMILES notation. About 370 (0.13%) of roughly 290,000 compounds were called active. This excerpt belongs to a sample that is enriched for actives. Results with a measured potency or affinity are listed apart. Unmarked numbers belong to inactive results.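 The calls were made as follows: active = spots per cell inhibited over 60%, with over 100 cells counted and total cytoplasm intensity under 500,000; inconclusive = wells with under 100 cells, flagged as likely toxic; inactive = the rest.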

Chain of G-protein coupled receptor 55 (Homo sapiens) (Q9Y2T6 whole entry, looked up): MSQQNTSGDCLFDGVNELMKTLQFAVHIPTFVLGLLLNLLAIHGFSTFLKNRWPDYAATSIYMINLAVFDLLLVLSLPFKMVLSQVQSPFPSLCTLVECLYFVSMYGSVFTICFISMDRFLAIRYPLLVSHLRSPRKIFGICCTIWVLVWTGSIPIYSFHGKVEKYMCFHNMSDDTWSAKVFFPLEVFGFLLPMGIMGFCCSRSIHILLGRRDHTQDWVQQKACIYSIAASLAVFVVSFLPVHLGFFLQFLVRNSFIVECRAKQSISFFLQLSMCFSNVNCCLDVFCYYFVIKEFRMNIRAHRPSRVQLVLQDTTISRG

The test concerns the target G-protein coupled receptor 55 (Homo sapiens) (UniProt Q9Y2T6). In words: inhibition of LPI-stimulated GPR55 beta-arrestin translocation – imaging, U2OS, beta-arrestin-GFP, LPI agonist, primary screen (AID 2013).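 Also: U2OS cells stably carrying GPR55 and arrestin-GFP stimulated by 5 µM LPI near EC80; imaged beta-arrestin-GFP aggregate spots per cell after agonist stimulation; plate controls were LPI-stimulated DMSO wells for no effect and DMSO wells without LPI for full effect.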 The following applies: LPI antagonism, at 10 µM, hits give high values.
Turning to `NS(=O)(=O)c1ccc(NNC(=O)c2ccccc2C(=O)O)cc1`, the inhibition was 6.3%.

Take `N#C/C(=C\C=C\c1ccccc1[N+](=O)[O-])C(=O)NCc1ccccc1`: the inhibition was 11.1%.

On to `COc1ccc(N(C(=O)c2ccncc2)S(=O)(=O)c2ccc(F)cc2)cc1`, for which the inhibition was -6%.

Turning to `Cc1cc(C)cc(-c2nnc(SCC(=O)c3ccc4c(c3)OCCO4)o2)c1`, the inhibition is -7.3%.

Take `COc1ccc(-c2c(-c3ccc(O)cc3O)n[nH]c2C)cc1OC`: the inhibition was 7%.

For `Nn1c(SCC(=O)Nc2ccc(F)cc2)nnc1-c1cccnc1`, the inhibition was 16.8%.

Take `CCCS(=O)(=O)N1CCCC(C(=O)Oc2ccc(C)c(C)c2)C1` (stereo not drawn): the inhibition was -6.5%.

On to `CCC(C)n1c(SCC(=O)Nc2cc(C)on2)nc2ccccc2c1=O` (stereo not drawn), for which the inhibition was 15.5%.

On to `O=[N+]([O-])c1c(Nc2ccccc2O)cc(Cl)c2nonc12`, for which the inhibition is -4%.

Regarding `CSc1nc(Cl)c(C#N)c(-c2ccc(C)cc2)n1`, the inhibition was 68.5% (active).

Regarding `O=C(CSc1nc2ccccc2[nH]1)N=Nc1c(O)[nH]c2ccccc12`, the inhibition was -8.4%.

For `CCOc1cc(-c2noc(CCC(=O)NCC3CCCO3)n2)ccc1OC` (stereo not drawn), the inhibition is 0%.

`CC1(C)CC(=O)C(CC(=O)Nc2ccc(S(N)(=O)=O)cc2)=C(O)C1`: the inhibition is 2.1%.

Regarding `Cc1nc2ccc(S(=O)(=O)NC(C(=O)Nc3nccs3)C(C)C)cc2s1` (stereo not drawn), the inhibition is 17.8%.

Take `CCN(CC)c1ccc(NC(=O)Cn2c(C(C)NC(=O)c3ccc(C)cc3)nc3ccccc32)cc1` (stereo not drawn): the inhibition is 1.1%.

Turning to `COc1cc(NC(=O)CN2C(=O)CN(C)C2=O)c(C)cc1[N+](=O)[O-]`, the inhibition is 10.3%.

On to `Cc1ccc(N2C(=O)CC(N(CCc3ccccc3)C(=S)Nc3ccc(N(C)C)cc3)C2=O)cc1` (stereo not drawn), for which the inhibition was 0.8%.

In the case of `O=C(CSc1nc2ccccc2c(=O)[nH]1)N1CCN(S(=O)(=O)c2ccccc2)CC1`, the inhibition was 2.8%.

For the compound `CCOC(=O)C1CCCN(S(=O)(=O)c2cc(Br)cc3c2N(C(=O)CC)CC3)C1` (stereo not drawn), the inhibition was -0.6%.

Turning to `O=S(=O)(c1ccc(F)cc1)N1CCc2ccccc21`, the inhibition is 9.6%.

As to `C/C(=N\Nc1nc2ccccc2s1)c1ccc2c(c1)OCO2`, the inhibition is 11.7%.

For `O=C(c1cc2cc(Br)ccc2o1)N1CCN(c2ccccc2)CC1`, the inhibition was 5.9%.

Take `O=C(N/N=C/c1ccc(O)cc1)c1cc(C23CC4CC(CC(C4)C2)C3)[nH]n1`: the inhibition was -6.9%.

On to `CCOc1ccccc1CNS(=O)(=O)c1ccc(-c2cnc(C3CC3)o2)cc1`, for which the inhibition is 99.5%.

Take `COc1cc(NC(=O)c2cnn3c(C(F)F)cc(C4CC4)nc23)c(OC)cc1Cl`: the inhibition was 14.7%.

Consider `CC1(c2ccc([N+](=O)[O-])cc2)CC(C)(C)N(C(=O)c2ccccc2)c2ccccc21` (stereo not drawn), for which the inhibition was 11.2%.

As for `CCOC(=O)CSc1nc2c(sc(=S)n2-c2ccc(OCC)cc2)c(=O)[nH]1`, the inhibition is -5.3%.

Take `CC(C)CCN(Cc1ccco1)S(=O)(=O)c1ccc(-c2ccc(=O)[nH]n2)s1`: the inhibition was 12.8%.

`CCN1C(=O)N/C(=C/c2ccc(C)o2)C1=O`: the inhibition is -0.6%.

For `Cn1cccc1/C=N/N1CCN(Cc2ccccc2Cl)CC1`, the inhibition was -2.2%.

As for `COc1ccc(-c2cc(N)n(S(=O)(=O)c3ccc(F)cc3)n2)cc1OC`, the inhibition is 1.3%.

For `CC(C)n1cnc2c(Nc3ccc(C(=O)O)cc3)nc(Cl)nc21`, the inhibition was 8.9%.

On to `Cc1ccc(-c2nnc(Oc3ccc(NC(=O)c4ccccc4)cc3)c3ccccc23)cc1`, for which the inhibition is 9.6%.

As for `O=C(CSc1nc2ccccc2s1)N1CCCCC1`, the inhibition was 7.6%.

As for `CCN(CC(O)CON=C1c2ccccc2-c2ccccc21)S(=O)(=O)c1ccc(Cl)cc1` (stereo not drawn), the inhibition is 80.9% (active).

In the case of `CCn1cnc2sc(C(=O)Oc3cccc(C)c3)c(C)c2c1=O`, the inhibition is -14%.

In the case of `Cc1ccc(-c2csc3ncnc(SCc4ccc(C(=O)O)cc4)c23)cc1`, the inhibition was 10%.

On to `CC(C)CNC(=S)N1CCC(c2nc(-c3ccc(F)cc3)no2)CC1`, for which the inhibition was 6.8%.

With `N#Cc1cccc(NC(=O)COC(=O)c2ccc3c(=O)n4c(nc3c2)CCC4)c1`, the inhibition was 3%.

For the compound `CCOC(=O)c1c(CN2CCOCC2)n(-c2ccccc2)c2cc(Br)c(OC)cc12`, the inhibition is 23.1%.

`Cc1ccc(C)c(-c2cc(C(=O)Nc3sc(C)c(C)c3C(N)=O)c3ccccc3n2)c1`: the inhibition was 18%.

Regarding `COc1cc(Br)c(-c2sc(Nc3ccccc3)n[n+]2-c2ccccc2)cc1OC`, the inhibition is 40.4%.

As to `OCCNc1nc(NCc2ccccc2)c2ccccc2n1`, the inhibition was -6.4%.

For `CC1=NN(c2ccccc2)C(=O)/C1=C/C=C/c1ccccc1`, the inhibition is 5.8%.

On to `Cc1nc2c(oc3ccc(Cl)cc32)c(=O)[nH]1`, for which the inhibition is -10.2%.

As to `CCOC(=O)c1c(C)oc2ccc(O)cc12`, the inhibition was 3.1%.

Regarding `COc1ccccc1CN(CC(=O)NCc1ccc(F)cc1)C(=O)c1csnn1`, the inhibition is 4%.

Take `O=C(Nc1ccccc1)C(Cl)C(=O)c1ccccc1` (stereo not drawn): the inhibition is 6.1%.

On to `COc1ccc(-c2ccc(-c3nnc(Cc4ccc(OC)c(OC)c4)o3)cc2)cc1`, for which the inhibition was -4.2%.

With `Cc1ccc(C)c(N2CCN(C(=O)Cn3ncc4c([nH]c5ccc(C)cc54)c3=O)CC2)c1`, the inhibition was 0.4%.

As to `Cc1ccc(OCCN2CCN(CC(O)Cn3c4ccccc4c4ccccc43)CC2)cc1` (stereo not drawn), the inhibition was 72.6% (active).

As to `COc1ccccc1N1CCN(C2=Nc3cccc4cccc2c34)CC1`, the inhibition is 95.5% (active).

As to `COc1ccc(C2CC(=O)c3cnn(-c4nc(C)cc(C)n4)c3C2)cc1OC` (stereo not drawn), the inhibition is 6.6%.

For `CN(C)CCNC(=O)COc1ccc(C23CC4CC(CC(C4)C2)C3)cc1`, the inhibition was 33.6%.

With `CCOc1ccc(CCNC(=O)c2ccc(CS(=O)Cc3ccc(Cl)cc3)o2)cc1OCC` (stereo not drawn), the inhibition was 13.4%.

`CC1NC(=S)N(C2CCCCC2)C1=O` (stereo not drawn): the inhibition was 2.5%.

As for `O=C(NCc1ccccn1)c1ccc2nc(C3CCCCC3)oc2c1`, the inhibition was -4.5%.

Regarding `CCOC(=O)c1cnc2c(c(C)nn2C)c1Oc1ccc(OC)cc1`, the inhibition is 24.7%.

For `C/C(=N\Nc1ccc(Cl)c(C(=O)O)c1)c1cccc2ccccc12`, the inhibition is -3.2%.

Consider `c1ccc(CN2CCC(Nc3nc(-c4cccs4)nc4ccccc34)CC2)cc1`, for which the inhibition is 84.6% (active).

With `CN(C1CCCCC1)S(=O)(=O)c1ccc(NC(=O)C2CCCCC2)cc1`, the inhibition is 0.9%.

`CCN1C(=O)C(O)(C2COC(C)(C)CC2=O)c2ccccc21` (stereo not drawn): the inhibition was 7.4%.

`O=c1[nH]c2ccccc2nc1-c1ccccc1`: the inhibition is 5.1%.

`CC(C)(C)c1ccc(C(=O)Nc2ccc(O)c3c(=O)cc(-c4ccccc4Cl)oc23)cc1`: the inhibition is 18.3%.

Turning to `CCN(Cc1ccccc1)S(=O)(=O)c1ccc(F)cc1`, the inhibition was 15.1%.

For `O=C(N/N=C\c1ccncc1)c1ccc(Br)s1`, the inhibition is -6.3%.

With `CC(C)(C)SCCNC(=O)/C=C/c1ccccc1`, the inhibition is 2.8%.

With `CCN(C(=O)CSc1nnc(Nc2ccccc2C)s1)C1CCS(=O)(=O)C1` (stereo not drawn), the inhibition was 12.3%.

`CC(=O)NC1=NC(=O)/C(=C/c2cc(C)n(-c3cccc(C(=O)O)c3)c2C)S1`: the inhibition is -3.4%.

Consider `COC(=O)c1c(NC(NC(C)=O)C(Cl)(Cl)Cl)sc2c1CCCC2` (stereo not drawn), for which the inhibition is 13.5%.

`CC(C)(C)OC(=O)[C@H](Cc1ccccc1)NC(=O)c1nc[nH]c1C(=O)N1CCN(C(=O)OC(C)(C)C)CC1`: the inhibition was 4.7%.

Consider `CC(c1ccc(F)cc1)n1cc(C(=O)NCc2ccccn2)nn1` (stereo not drawn), for which the inhibition is -1.6%.

For `CC(c1nnnn1C(C)(C)C)N(Cc1cccnc1)Cc1ccccc1Cl` (stereo not drawn), the inhibition was 11.1%.

For `CCc1ccc(CN2CCC(n3nccc3NC(=O)c3ccccc3)CC2)o1`, the inhibition was -3.9%.

For `Cc1ccc(-c2nc(NCc3ccco3)c3ccccc3n2)cc1`, the inhibition is 7.7%.

Consider `NC(=O)[C@@H]1CCOc2c(F)cc([N+](=O)[O-])cc2C(=O)N[C@@H](CO)C(=O)NCC(=O)N1`, for which the inhibition is 1.8%.

Turning to `CCC(Sc1nc(N)cc(=O)[nH]1)C(=O)NC(C(=O)OC)c1ccccc1` (stereo not drawn), the inhibition is 3.4%.

As to `Cc1ccccc1NC1=C/C(=N\S(=O)(=O)c2cccs2)c2ccccc2C1=O`, the inhibition is -11.4%.

With `CC(/C=C/c1ccccc1)=N/NC(=O)C(O)c1ccccc1` (stereo not drawn), the inhibition is 0.5%.

Take `C=CCN1C(=O)SC(Cc2cccc(OC)c2O)C1=O` (stereo not drawn): the inhibition is -4.5%.

`O=C(OCn1ncc(Br)c(Br)c1=O)c1c(F)cccc1F`: the inhibition was -5.4%.

Consider `Cc1nnsc1Sc1ccccc1C(=O)O`, for which the inhibition was -7.1%.

Turning to `COc1cc(C(=O)N2CCN(C(=O)c3cccc4ccccc34)CC2)cc(OC)c1OC`, the inhibition is 4.5%.

For `CCOCc1nnc(NC(=O)c2cc(OC)c(OC)cc2[N+](=O)[O-])s1`, the inhibition was 1.7%.

Consider `Cc1cc(NC(=O)c2ccc([N+](=O)[O-])cc2)n(CCC#N)n1`, for which the inhibition was 4.7%.

On to `CCCCOc1ccc(-c2nnn(CC(=O)NCCc3c[nH]c4ccccc34)n2)cc1`, for which the inhibition was 4%.

`CC(=O)NC(=S)Nc1cccc2ccc(C)nc12`: the inhibition is -6.6%.

For the compound `COC(=O)C1=C(C)N(Cc2ccccc2)C(=NCc2cc(OC)c(OC)c(OC)c2)N[C@H]1c1cccc(F)c1`, the inhibition was 8.9%.

On to `CCOc1ccc(Cl)cc1S(=O)(=O)N1CCC(C(=O)NCC2CCCO2)CC1` (stereo not drawn), for which the inhibition is -1.1%.

Regarding `O=C1/C(=C/c2ccc([N+](=O)[O-])cc2)CCc2ccccc21`, the inhibition is 6.9%.

In the case of `Cc1ccc(-c2nc(-c3nccc4ccccc34)oc2-c2ccccc2)cc1`, the inhibition was 25%.

Turning to `CCOC(=O)CSc1nnc(Cn2nnc(-c3ccccc3)n2)n1CC`, the inhibition was 16%.

As to `Cc1cnc(NC(=O)NCC2CCCC(CNC(=O)Nc3ncc(C)s3)C2)s1` (stereo not drawn), the inhibition was -6.9%.

The values above are taken from PubChem BioAssay AID2013 (Sanford-Burnham Center for Chemical Genomics, 2009).
